Results: PubChem BioAssay (Tox21)
Records with an inconclusive call do not appear. The source made the active and inactive calls. Calls come from the whole dose curve; as a rule, active = well fitted curve in the direction sought with a large enough effect in the repeat runs; inconclusive = weak or mixed curves; inactive = no such curve, though single readings can be large; an effect the other way counts as inactive or inconclusive.

Key:
[1] = A CellTox Green Cytotoxicity Assay to monitor cytotoxicity in HEK293 cells - 0 hour (AID 1224869); note: nearly all actives have a fitted effect of over 50% in size
Outline: (§1)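 Dead-cell fluorescence measured kinetically: asymmetric cyanine dye, HEK293, 600 cells/well, 5 h settle, 23 nL cpd/DMSO, 37 C, reads 0–40 h every 8 h.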

[2] = qHTS RealTime-Glo MT Cell Viability Assay in HepG2 cells - 40 hour (AID 1224870); note: nearly all actives have a fitted effect of over 50% in size
Outline: (§2)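 Real-time viability: cells seeded at 600 per well together with NanoLuc and cell-permeant prosubstrate, compounds added after 5 h incubation. Luminescence tracked at 0, 8, 16, 24, 32 and 40 h of exposure.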

[3] = A CellTox Green Cytotoxicity Assay to monitor cytotoxicity in HEK293 cells - 40 hour (AID 1224871); note: nearly all actives have a fitted effect of over 45% in size; note: potency is the fitted concentration of half-maximal effect
Outline: as §1

[4] = qHTS RealTime-Glo MT Cell Viability Assay in HEK293 cells - 16 hour (AID 1224872); note: top concentration of the series differs between compounds; nearly all actives have a fitted effect of over 50% in size
Outline: (§3)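 Viability tracked continuously by luminescence as live cells reduce a prosubstrate for NanoLuc; HEK293 cells preincubated 5 h, compound-treated at 37 C, and read at 0, 8, 16, 24, 32 and 40 h.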

[5] = A CellTox Green Cytotoxicity Assay to monitor cytotoxicity in HEK293 cells - 24 hour (AID 1224875); note: nearly all actives have a fitted effect of over 45% in size; note: potency is the fitted concentration of half-maximal effect
Outline: as §1

[6] = A CellTox Green Cytotoxicity Assay to monitor cytotoxicity in HepG2 cells - 16 hour (AID 1224876); note: nearly all actives have a fitted effect of over 45% in size; note: potency is the fitted concentration of half-maximal effect
Outline: (§4)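 First, HepG2 cells (600/well) mixed with reagent were plated; second, after 5 h at 37 C they received compounds via pintool; third, fluorescence was measured at 0 h through 40 h at 8 h intervals.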

[7] = qHTS RealTime-Glo MT Cell Viability Assay in HepG2 cells - 32 hour (AID 1224877); note: nearly all actives have a fitted effect of over 55% in size
Outline: (§5)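 Viability was tracked continuously by NanoLuc luminescence from prosubstrate reduced by living HepG2 cells, at successive time points over 40 h of compound exposure. Cells with reagent were preincubated 5 h at 37 °C before compound addition.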

[8] = A CellTox Green Cytotoxicity Assay to monitor cytotoxicity in HepG2 cells - 24 hour (AID 1224878); note: nearly all actives have a fitted effect of over 45% in size; note: potency is the fitted concentration of half-maximal effect
Outline: as §4

[9] = A CellTox Green Cytotoxicity Assay to monitor cytotoxicity in HepG2 cells - 40 hour (AID 1224879); note: nearly all actives have a fitted effect of over 40% in size; note: potency is the fitted concentration of half-maximal effect
Outline: as §4

[10] = qHTS RealTime-Glo MT Cell Viability Assay in HEK293 cells - 0 hour (AID 1224880)
Outline: (§6)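 600 HEK293 cells per well, dispensed already mixed with RealTime-Glo MT reagents. Compound dosing came 5 h later. The same wells were read for luminescence at 0, 8, 16, 24, 32 and 40 h of exposure at 37 C.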

[11] = A CellTox Green Cytotoxicity Assay to monitor cytotoxicity in HEK293 cells - 32 hour (AID 1224881); note: nearly all actives have a fitted effect of over 40% in size; note: potency is the fitted concentration of half-maximal effect
Outline: as §1

[12] = A CellTox Green Cytotoxicity Assay to monitor cytotoxicity in HepG2 cells - 0 hour (AID 1224882); note: nearly all actives have a fitted effect of over 35% in size
Outline: as §4

[13] = A CellTox Green Cytotoxicity Assay to monitor cytotoxicity in HepG2 cells - 32 hour (AID 1224883); note: nearly all actives have a fitted effect of over 50% in size; note: potency is the fitted concentration of half-maximal effect
Outline: as §4

[14] = A CellTox Green Cytotoxicity Assay to monitor cytotoxicity in HEK293 cells - 8 hour (AID 1224884); note: nearly all actives have a fitted effect of over 35% in size
Outline: as §1

[15] = qHTS RealTime-Glo MT Cell Viability Assay in HepG2 cells - 16 hour (AID 1224885); note: nearly all actives have a fitted effect of over 50% in size
Outline: as §5

[16] = qHTS RealTime-Glo MT Cell Viability Assay in HEK293 cells - 24 hour (AID 1224886)
Outline: as §3

[17] = qHTS RealTime-Glo MT Cell Viability Assay in HEK293 cells - 8 hour (AID 1224887)
Outline: as §6

[18] = qHTS RealTime-Glo MT Cell Viability Assay in HepG2 cells - 8 hour (AID 1224873); note: nearly all actives have a fitted effect of over 55% in size
Outline: as §2

[19] = qHTS RealTime-Glo MT Cell Viability Assay in HEK293 cells - 40 hour (AID 1224874); details: RealTime-Glo luminescence, stronger effect = lower value; note: nearly all actives have a fitted effect of over 50% in size
Outline: as §6
% is set by controls: 0 for no effect and ±100 for the full control effect.

CNCCc1ccccn1
inactive: outcome [1] | outcome [2] | Potency [3] | outcome [4] | Potency [5] | Potency [6] | outcome [7] | Potency [8] | Potency [9] | Potency [10] | Potency [11] | Potency [12] | Potency [13] | Potency [14] | outcome [15] | outcome [16] | outcome [17]

N#Cc1ccccc1C#N
inactive: outcome [1] | outcome [2] | Potency [3] | outcome [4] | outcome [18] | max response [19] 4.47% | Potency [5] | outcome [7] | Potency [8] | Potency [9] | Potency [10] | Potency [11] | Potency [12] | Potency [13] | Potency [14] | outcome [15] | outcome [16] | outcome [17]

CC(=O)c1c(C)cc(C(C)(C)C)cc1C
inactive: outcome [1] | outcome [2] | outcome [18] | outcome [7] | Potency [10] | Potency [12] | Potency [14] | outcome [15]
active: Potency [3] 24.5 µM | Potency [5] 21.9 µM | Potency [6] 38.9 µM | Potency [8] 34.7 µM | Potency [9] 38.9 µM | Potency [11] 24.5 µM | Potency [13] 38.9 µM

Cc1nnc(C(=O)NC(C)(C)c2nc(C(=O)NCc3ccc(F)cc3)c(O)c(=O)n2C)o1
inactive: outcome [1] | outcome [2] | Potency [3] | outcome [4] | outcome [18] | max response [19] 21.7% | Potency [5] | Potency [6] | outcome [7] | Potency [8] | Potency [9] | Potency [10] | Potency [11] | Potency [12] | Potency [13] | Potency [14] | outcome [15] | outcome [17]

C=CCN(CC=C)CC=C
inactive: outcome [1] | outcome [2] | Potency [3] | outcome [4] | outcome [18] | max response [19] 12.2% | Potency [5] | outcome [7] | Potency [8] | Potency [9] | Potency [10] | Potency [11] | Potency [12] | Potency [13] | Potency [14] | outcome [15] | outcome [16] | outcome [17]

C=CCn1cc[n+](C)c1
inactive: outcome [1] | outcome [2] | Potency [3] | outcome [4] | outcome [18] | max response [19] -3.76% | Potency [5] | outcome [7] | Potency [8] | Potency [9] | Potency [10] | Potency [11] | Potency [12] | Potency [13] | Potency [14] | outcome [15] | outcome [16] | outcome [17]

CCOCCOCCOC(C)=O
inactive: outcome [1] | outcome [2] | Potency [3] | outcome [4] | outcome [18] | Potency [5] | outcome [7] | Potency [8] | Potency [10] | Potency [11] | Potency [12] | Potency [13] | Potency [14] | outcome [15] | outcome [16] | outcome [17]

O=C1CC2(CCCC2)CC(=O)N1CCNCC1COc2ccccc2O1 (stereo unspecified)
inactive: outcome [1] | outcome [2] | Potency [3] | outcome [4] | outcome [18] | max response [19] -2.45% | Potency [5] | Potency [6] | outcome [7] | Potency [8] | Potency [9] | Potency [11] | Potency [12] | Potency [13] | Potency [14] | outcome [15] | outcome [16] | outcome [17]

CCc1ncc(C)[nH]1
inactive: outcome [1] | outcome [2] | Potency [3] | outcome [4] | outcome [18] | Potency [5] | Potency [6] | outcome [7] | Potency [8] | Potency [9] | Potency [10] | Potency [11] | Potency [12] | Potency [13] | Potency [14] | outcome [15] | outcome [16] | outcome [17]

CC(=O)SCC(CC(=O)c1ccc(C)cc1)C(=O)O (stereo unspecified)
inactive: outcome [1] | outcome [2] | Potency [3] | outcome [4] | Potency [5] | Potency [6] | outcome [7] | Potency [8] | Potency [9] | Potency [10] | Potency [11] | Potency [12] | Potency [13] | Potency [14] | outcome [15] | outcome [16] | outcome [17]

O=P(O)(O)C(O)(Cc1cccnc1)P(=O)(O)O
inactive: outcome [1] | outcome [2] | Potency [3] | outcome [4] | outcome [18] | max response [19] -1.75% | Potency [5] | Potency [6] | outcome [7] | Potency [8] | Potency [10] | Potency [11] | Potency [12] | Potency [13] | Potency [14] | outcome [15] | outcome [16] | outcome [17]

CCN1CCN(C(=O)N[C@@H](C(=O)N[C@@H]2C(=O)N3[C@@H]2SC(C)(C)[C@H]3C(=O)O)c2ccccc2)C(=O)C1=O
inactive: outcome [1] | outcome [2] | Potency [3] | outcome [4] | outcome [18] | max response [19] 1.08% | Potency [5] | outcome [7] | Potency [8] | Potency [9] | Potency [10] | Potency [11] | Potency [12] | Potency [13] | Potency [14] | outcome [15] | outcome [16] | outcome [17]

CCC(=O)OCCOc1ccccc1
inactive: outcome [1] | outcome [2] | Potency [3] | outcome [4] | outcome [18] | max response [19] 5.48% | Potency [5] | Potency [6] | outcome [7] | Potency [8] | Potency [10] | Potency [11] | Potency [12] | Potency [13] | Potency [14] | outcome [15] | outcome [16]
